Reference: PubChem BioAssay (EPA / NIEHS)
Where “and” joins values, the source holds several entries; their conditions need not be identical. Identical values can stand only once. Calls of active or inactive are those of the source. The calls were made as follows: active = hit-call score of the fitted dose curve at least 0.9, where 1 is the maximum; inactive = score below 0.9.

Experiment: CCTE_Padilla_ZF_144hpf_TERATOSCORE: (Legacy) CCTE's 144 Hour Post-fertilization zebrafish Assay Teratoscore, Padilla Lab (AID 2283679);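 as to AC50: teratogenicity score from eye scoring of death hatching and malformations at 144 hpf; higher score means more developmental defects relative to DMSO baseline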
Source text: CCTE_Padilla_ZF_144hpf is a whole embryo, multiplexed assay. Zebrafish embryos were exposed to chemicals starting 6 hr post-fertilization for 5 days in 96-well plates. Developing larvae were examined microscopically daily for malformation and mortality.CCTE_Padilla_ZF_144hpf_TERATOSCORE is one of one assay component(s) measured or calculated from the CCTE_Padilla_ZF_144hpf assay. It is designed to make measurements of developmental malformations and mortality as detected with brightfield microscopy.Data from the assay component CCTE_Padilla_ZF_144hpf_TERATOSCORE was analyzed into 1 assay endpoint. This assay endpoint, CCTE_Padilla_ZF_144hpf_TERATOSCORE, was analyzed in the positive analysis fitting direction relative to DMSO as the negative control and baseline of activity. Using a type of morphological reporter, gain-of-signal activity can be used to understand changes in developmental defect as they relate to the whole embryo. To generalize the intended target to other relatable targets, this assay endpoint is annotated to the malformation intended target family, where the subfamily is total.
Zebrafish husbandry: Wild type adult zebrafish (Danio rerio; undefined outbred stock obtained from Aquatic Research Organisms, Hampton, NH, 03842) were housed in an AAALAC-approved animal facility at 28C with a 14:10 h light: dark cycle (lights on at 08:30 h). Adult fish (2-3 females per male; density = 15-20 adults per tank) were kept in one of several 9-liter (L) flow-through colony tanks (Aquaneering Inc., San Diego, CA). All adults in a colony tank were placed in a 2 L (static) breeding tank (Aquatic Habitats, Apopka, FL) one hour prior to light onset. Typically, adults from two to three colony tanks were mated on the same day. Two hours after light onset the adults were returned to the colony tank. All embryos were gathered from each breeder tank, pooled, and placed in a 28C water bath for 2 h, followed by two washes with 0.06% bleach (v/v) in 10% Hanks' Balanced Salt Solution (13.7 mM NaCl 0.54 mM KCl, 25 uM Na2HPO4, 130 uM CaCl2 100 um MgSO4 and 420 um NaHCO3,), hereafter referred to as Hanks' solution, for 5 min in order to remove any residual bacteria or fungi. Immediately following washing, the embryos were examined, and healthy embryos were separated from dead or unfertilized eggs and moved into fresh Hanks'. Single Concentration Study: The chemicals were arrayed on a 96-well stock plate, 80 chemicals per plate, 20 mM concentration of each, with 16 DMSO (vehicle) controls. The embryos were exposed to the chemicals (80 Mfinal concentration, renewed daily) by immersion from 0 dpf until 5 dpf. Eighty micromolar was chosen as the highest concentration for two reasons (1) because the stock solutions were prepared at 20 mM in 100% DMSO. On 6 dpf, each embryo/larva was assessed for viability, hatching status and malformations. There were 4 embryos per concentration per chemical (each embryo on a separate microtiter plate). […] Chemical exposures: Zebrafish embryos were exposed in 96-well plates. Briefly, on day 0, approximately 6-8 h after fertilization, zebrafish embryos (with chorions) were placed 1 embryo per well in Millipore Multiscreen Nylon mesh plates (catalog number MANMN4050, Millipore Corp, Bedford, MA) and exposed to nominal concentrations of the chemicals. In each well, 1 ul of the chemical in DMSO from the stock plate was diluted with 250 ul of 10% Hanks' solution; the final DMSO concentration was 0.4% (v/v) in all wells; vehicle controls receives DMSO only. Each plate was sealed with a non-adhesive material (Type A, BioRad, Hercules, CA), covered with a lid, and wrapped in Parafilm to minimize evaporation. All embryos and larvae were kept in a 26C incubator with a 14:10 h light-dark cycle (with lights on at 08:30 h and off at 22:30 h). […]

| Structure (SMILES) | AC50 | outcome |
| --- | --- | --- |
| CC(C)OC(=O)Nc1cccc(Cl)c1 | 72.3 µM (active) | – |
| [2H]C1([2H])[n+]2ccccc2-c2cccc[n+]2C1([2H])[2H] | – | inactive |
| COP(=S)(OC)Oc1ccc([N+](=O)[O-])cc1 | 16.1 µM (active) | – |
| O=S1OCC2C(CO1)C1(Cl)C(Cl)=C(Cl)C2(Cl)C1(Cl)Cl (stereo not given) | 3.4 µM (active) | – |
| O=C(O)COc1ccc(Cl)cc1Cl | – | inactive |
| ClC1C(Cl)C(Cl)C(Cl)C(Cl)C1Cl (stereo not given) | 42.6 µM (active) | – |
| O=C(O)CCCOc1ccc(Cl)cc1Cl | 15.6 µM (active) | – |
| N#CN | – | inactive |
| COC(=O)c1ccccc1S(=O)(=O)NC(=O)N(C)c1nc(C)nc(OC)n1 | – | inactive |
| Oc1cc(Cl)ccc1Oc1ccc(Cl)cc1Cl | 1.48 µM (active) and 4.99 µM (active) and 1.9 µM (active) | – |
| CC(C)(C)C(O)C(Oc1ccc(Cl)cc1)n1cncn1 (stereo not given) | 52.6 µM (active) and 46.6 µM (active) and 57.3 µM (active) | – |
| CCOCN(C(=O)CCl)c1c(C)cccc1CC | 15.5 µM (active) | – |
| CCC(C)(C)C(=O)OC1=C(c2ccc(Cl)cc2Cl)C(=O)OC12CCCCC2 | 1.89 µM (active) | – |
| COc1cc(OC)nc(NC(=O)NS(=O)(=O)c2cc(NC=O)ccc2C(=O)N(C)C)n1 | – | inactive |
| O=C(O)C(F)(F)C(F)(F)C(F)(F)C(F)(F)C(F)(F)C(F)(F)C(F)(F)F | – | inactive |
| CNC(=O)Oc1cccc(N=CN(C)C)c1 | – | inactive |
| O=C(Nc1ccccc1)Nc1cnns1 | – | inactive |
| CC1(C)C(C=C(Cl)Cl)C1C(=O)OC(C#N)c1ccc(F)c(Oc2ccccc2)c1 (stereo not given) | 0.345 µM (active) | – |
| CCOc1nc(NC)nc(NC(=O)NS(=O)(=O)c2ccccc2C(=O)OC)n1 | – | inactive |
| OCCOc1ccccc1 | – | inactive |

| Structure (SMILES) | AC50 | outcome |
| --- | --- | --- |
| O=C(NC(=O)c1c(F)cccc1F)Nc1ccc(OC(F)(F)C(F)OC(F)(F)F)c(Cl)c1 (stereo not given) | – | inactive |
| CCCN(CCOc1c(Cl)cc(Cl)cc1Cl)C(=O)n1ccnc1 | 5.63 µM (active) | – |
| CC(C)(C)C(O)/C(=C\c1ccc(Cl)cc1Cl)n1cncn1 (stereo not given) | 8.76 µM (active) | – |
| CC1(c2ccc(Oc3ccccc3)cc2)OC(=O)N(Nc2ccccc2)C1=O (stereo not given) | 0.172 µM (active) | – |
| Clc1ccccc1-c1nnc(-c2ccccc2Cl)nn1 | – | inactive |
| N#Cc1c(Cl)c(Cl)c(Cl)c(C#N)c1Cl | 0.187 µM (active) | – |
| COP(=S)(OC)Oc1ccc(SC)c(C)c1 | 16.1 µM (active) | – |
| CNC(=O)CSP(=S)(OC)OC | – | inactive |
| CCN(CC)C(=O)SCc1ccc(Cl)cc1 | 23.4 µM (active) | – |
| C#CCN1C(=O)COc2cc(F)c(N3C(=O)C4=C(CCCC4)C3=O)cc21 | 4.15 µM (active) | – |
| COC(=O)c1ccccc1S(=O)(=O)NC(=O)Nc1nc(C)nc(OC)n1 | – | inactive |
| COP(=O)(OC)OC=C(Cl)Cl | 53.8 µM (active) | – |
| CCS(=O)(=O)c1cccnc1S(=O)(=O)NC(=O)Nc1nc(OC)cc(OC)n1 | – | inactive |
| O=[N+]([O-])c1c(Cl)c(Cl)c(Cl)c(Cl)c1Cl | 31.1 µM (active) | – |
| Oc1ccc(Cl)cc1Cc1ccccc1 | 5.12 µM (active) and 9.81 µM (active) and 9.21 µM (active) | – |
| COC(=O)c1ccccc1CS(=O)(=O)NC(=O)Nc1nc(OC)cc(OC)n1 | – | inactive |
| CC[C@H](C)[C@H]1O[C@]2(C=C[C@@H]1C)C[C@@H]1C[C@@H](C/C=C(\C)[C@@H](O[C@H]3C[C@H](OC)[C@@H](O[C@H]4C[C@H](OC)[C@@H](O)[C@H](C)O4)[C@H](C)O3)[C@@H](C)/C=C/C=C3\CO[C@@H]4[C@H](O)C(C)=C[C@@H](C(=O)O1)[C@]34O)O2 (tested in a mixture with another compound) | 0.0449 µM (active) | – |
| O=C1c2ccccc2C(=O)N1SC(Cl)(Cl)Cl | 19.3 µM (active) | – |
| CCC(C)(NC(=O)c1cc(Cl)c(C)c(Cl)c1)C(=O)CCl (stereo not given) | 5.78 µM (active) | – |
| Cc1[nH]c(=O)n(C(C)(C)C)c(=O)c1Cl | – | inactive |
